Holding throughout (test): NCI-60 one-dose screen, 48 h (100 = growth as untreated, 0 = no growth, -100 = all killed)
What all share (conditions): 10 µM unless noted

Experiment [1] concerns T-47D breast.
Experiment [2] has as its system BT-549 breast.
The subject of experiment [3] is MDA-MB-435 melanoma.
For experiment [4], the system named is SW-620 colon.
The subject of experiment [5] is MCF7 breast.
The subject of experiment [6] is HCT-116 colon.
The subject of experiment [7] is HCC-2998 colon.
Experiment [8] deals with KM12 colon.

The panel holds about 83,000 compounds, 20% with a hit somewhere; the sample as a whole holds those more often.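 Method: cells in 96-well plates; compound added at one concentration; 48 h incubation; percent growth measured; values under 10 scored active.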 Values without a mark were called inactive. The source made the active and inactive calls.

For `C#Cc1cc(OC)c(C(=O)Nc2ccc(F)cc2C(=O)Nc2cccc(S(=O)(=O)C(F)(F)F)c2)cn1`, the growth is 23.4% in experiment [1]; 1.8% (active) in experiment [2]; 10.2% in experiment [3]; 5.83% (active) in experiment [4]; 13.1% in experiment [5]; 3.82% (active) in experiment [6]. Besides, the figures for the growth in experiment [7] and in experiment [8] were 47.8% and 4.44% (active), respectively.
For the compound `COc1cccc2c1C=CC1(O2)Oc2cccc(OC)c2C=C1C` (configuration not stated), the growth in experiment [1] is 45.7%; in experiment [2] it was 25.1%; in experiment [3], -10.1% (active); in experiment [4] it was 30%; in experiment [5], 13.1%; in experiment [6] it was 14%. Further, the growth in experiment [7] is 15.8%; in experiment [8], 20.5%.
With `O=C(CCCCCCN1CC(=O)N2[C@@H](c3ccccc3Br)c3[nH]c4ccccc4c3C[C@H]2C1=O)NO`, the growth is 19.2% in experiment [1]; 87.1% in experiment [2]; 27.8% in experiment [3]; 24.7% in experiment [4]; 21.4% in experiment [5]; 12.7% in experiment [6]. Moreover, the results for the growth in experiment [7] and in experiment [8] were 56.9% and 73%, respectively.
As to `CC1=Cc2ccccc2OC12C=Cc1ccccc1O2` (configuration not stated), the growth in experiment [1] is 81.8%; in experiment [2], 106%; in experiment [3], 105%; in experiment [4], 101%; in experiment [5], 82.6%; in experiment [6], 99.3%. The growth in experiment [7] was 99.9%; in experiment [8], 97.6%.
In the case of `CCNC(=O)Oc1ccc(/C(=C(/C)c2ccc(OC)cc2)c2ccc(OCCN3CCCCCC3)cc2)cc1`, the growth in experiment [1] is 26.6%; in experiment [2] it was 73.3%; in experiment [3], 43.7%; in experiment [4] it was -25.9% (active); in experiment [5], 8.81% (active); in experiment [6], 13.4%. Besides, the growth is 67.9% in experiment [7] and 39.6% in experiment [8].
For `CNC(=O)c1cc(-c2ccc(NC(=S)Nc3cccc(C(F)(F)F)c3)cc2)nc2cccnc12`, the growth in experiment [1] is 102%; in experiment [2], 104%; in experiment [3] it was 95.9%; in experiment [4], 96.8%; in experiment [5], 80.3%; in experiment [6], 103%. In addition, the growth is 116% in experiment [7] and 98.8% in experiment [8].
Regarding `O=C(Nc1cc(C(F)(F)F)cc(C(F)(F)F)c1)Nc1ccc2oc(=O)ccc2c1`, the growth in experiment [1] is 4.8% (active); in experiment [2] it was 10%; in experiment [3], 3.64% (active); in experiment [4] it was 19.4%; in experiment [5], 3.81% (active); in experiment [6] it was 2.09% (active). For the same compound, the results for the growth in experiment [7] and in experiment [8] were 11.2% and 9.67% (active), respectively.
Turning to `N#Cc1nc(-c2ccccc2)oc1N1CCC(C2(C(F)(F)F)N=N2)CC1`, the growth in experiment [1] is 95.6%; in experiment [2] it was 136%; in experiment [3], 101%; in experiment [4], 98.8%; in experiment [5] it was 89.1%; in experiment [6] it was 104%. Besides, the growth is 107% in experiment [7] and 96.2% in experiment [8].
As for `NC(N)=NS(=O)(=O)c1ccc(N=Nc2c(N)nn(-c3ccc([N+](=O)[O-])cc3[N+](=O)[O-])c2N)cc1`, the growth in experiment [1] was 104%; in experiment [2] it was 123%; in experiment [3], 103%; in experiment [4], 101%; in experiment [5], 96.2%; in experiment [6], 101%. The results for the growth in experiment [7] and in experiment [8] were 113% and 101%, respectively.
For `COC(=O)c1ccc(NC2=C(Cl)C(=O)c3nc(C)ccc3C2=O)cc1`, the growth in experiment [1] is 31.2%; in experiment [2], 99%; in experiment [3], 60.6%; in experiment [4] it was 18.3%; in experiment [5], 30.5%; in experiment [6], 43.1%. Moreover, the values for the growth in experiment [7] and in experiment [8] were 102% and 50.3%, respectively.
For `COC(=O)N1CCN(CCNCc2ccc(NC(=O)c3ccc(C)c(C#Cc4cnc5cccnn45)c3)cc2C(F)(F)F)CC1`, the growth in experiment [1] was 34%; in experiment [2], 24.1%; in experiment [3], -21.8% (active); in experiment [4], 14.6%; in experiment [5], -6.54% (active); in experiment [6], 4.9% (active). In addition, the growth in experiment [7] is 14.4%; in experiment [8] it was 4.91% (active).
As for `CC1=C(C)C(=O)C(Nc2ccc(C)cc2)=C(Br)C1=O`, the growth was 15.7% in experiment [1]; 104% in experiment [2]; 103% in experiment [3]; 103% in experiment [4]; 76% in experiment [5]; 35.4% in experiment [6]. Besides, the growth in experiment [7] and in experiment [8] was 104% each time.
With `COc1ccc(OC)c(NC(=O)CCCCCCNC(=O)C(O)(O)C(F)(F)F)c1`, the growth in experiment [1] was 22.4%; in experiment [2] it was 76.8%; in experiment [3] it was 30.1%; in experiment [4], 6.62% (active); in experiment [5] it was 36.9%; in experiment [6], 7.1% (active). Besides, the growth was 51.5% in experiment [7] and 43.5% in experiment [8].
Regarding `O=C1/C(=C/C=C/c2ccco2)SC(=S)N1Cc1ccccc1`, the growth in experiment [1] was 75.6%; in experiment [2] it was 110%; in experiment [3], 92.7%; in experiment [4] it was 94.2%; in experiment [5], 28.4%; in experiment [6], 91%. The growth in experiment [7] was 99.7%; in experiment [8], 78.6%.
For the compound `CN1CCN(CCNc2nc(-c3cccc(NS(=O)(=O)c4cccc5c(N(C)C)cccc45)c3)cs2)CC1`, the growth in experiment [1] is 39.6%; in experiment [2], 58.6%; in experiment [3], 66%; in experiment [4], 70.5%; in experiment [5], 11.1%; in experiment [6], 32.2%. Besides, the growth in experiment [7] is 49.5%; in experiment [8] it was 77.3%.
As for `CN1CCN(Cc2ccc(NC(=O)c3cncc(C#Cc4cnc5ccc(N6CCOCC6)nn45)c3)cc2C(F)(F)F)CC1`, the growth in experiment [1] is -5.39% (active); in experiment [2] it was -71.7% (active); in experiment [3], -65% (active); in experiment [4], -19.2% (active); in experiment [5], -69% (active); in experiment [6], -76.2% (active). Further, the growth in experiment [7] was -33.2% (active); in experiment [8] it was -46.2% (active).
With `CN1CCN(c2ccc(Nc3nc(NCCNC(=O)c4ccc(F)cc4)c4sccc4n3)cc2)CC1`, the growth in experiment [1] is 18.2%; in experiment [2], 56.1%; in experiment [3] it was 46.9%; in experiment [4], 75.2%; in experiment [5] it was 41%; in experiment [6] it was 22%. In addition, the growth in experiment [7] is 70.4%; in experiment [8] it was 65.4%.
As for `Clc1ccc2[nH]cc(-c3nn4cc(-c5ccncc5)nc4s3)c2c1`, the growth in experiment [1] was 6.38% (active); in experiment [2], -54.3% (active); in experiment [3] it was 51%; in experiment [4], 50.7%; in experiment [5] it was 24.2%; in experiment [6], 10.8%. Moreover, the growth in experiment [7] is 85.3%; in experiment [8] it was 47.7%.
Consider `CC(=O)Nc1nc(C)c(-c2csc(Nc3ccccc3)n2)s1`, for which the growth is 7.07% (active) in experiment [1]; 18.1% in experiment [2]; 43.3% in experiment [3]; 57.8% in experiment [4]; 12.3% in experiment [5]; 19.7% in experiment [6]. In addition, the growth was 52.3% in experiment [7] and 41.1% in experiment [8].
As to `O=C(CSc1nnc(-c2ccc(Cl)cc2)n1-c1ccccc1)Nc1ccccc1Cl`, the growth in experiment [1] is 45.7%; in experiment [2], 53.8%; in experiment [3], 80.9%; in experiment [4] it was 51.6%; in experiment [5] it was 66.4%; in experiment [6] it was 12.1%. Also, the growth in experiment [7] is 88.3%; in experiment [8] it was 80%.
`C#CCOc1cccc(/C(N)=N/C(N)=N/c2nc3ccccc3s2)c1`: the growth in experiment [1] was 72.3%; in experiment [2], 91.7%; in experiment [3], 104%; in experiment [4] it was 105%; in experiment [5] it was 74.2%; in experiment [6], 80.4%. For the same compound, the growth was 109% in experiment [7] and 78.7% in experiment [8].
For the compound `CCN(CC)c1ccc(/C=N/NC(=O)c2ccc(S(N)(=O)=O)cc2)cc1`, the growth in experiment [1] was 26%; in experiment [2] it was 26.3%; in experiment [3], 33%; in experiment [4], 40.4%; in experiment [5] it was 7.83% (active); in experiment [6] it was 21.5%. In addition, the growth in experiment [7] was 43%; in experiment [8], 21%.
In the case of `NC1[C@H]2CN(c3cnc(C(=O)Nc4cc(F)cc5cccnc45)cn3)C[C@@H]12` (some centres not stated), the growth in experiment [1] was 32.4%; in experiment [2] it was 91.8%; in experiment [3], 90%; in experiment [4], 47.6%; in experiment [5] it was 6.12% (active); in experiment [6], 10.7%. Further, the growth in experiment [7] was 84.3%; in experiment [8] it was 87.4%.
Turning to `CN1CCN(c2ccc(Nc3nc(NCCNS(=O)(=O)c4ccccc4)c4sccc4n3)cc2)CC1`, the growth was 86.3% in experiment [1]; 108% in experiment [2]; 105% in experiment [3]; 101% in experiment [4]; 92.1% in experiment [5]; 96% in experiment [6]. Besides, the figures for the growth in experiment [7] and in experiment [8] were 106% and 103%, respectively.
With `CN1CCN(c2ccc(Nc3nc(NCCCNS(=O)(=O)c4cccc(F)c4)c4sccc4n3)cc2)CC1`, the growth in experiment [1] is 22.8%; in experiment [2], 42.7%; in experiment [3], 14.1%; in experiment [4] it was 46.5%; in experiment [5], 25.7%; in experiment [6] it was 11.1%. Also, the growth in experiment [7] is 37.9%; in experiment [8] it was 54%.
As to `O=C(/C=C/c1cccc(Br)c1)c1cccc(OCCCCOc2cccc(C(=O)/C=C/c3cccc(Br)c3)c2)c1`, the growth in experiment [1] is 104%; in experiment [2], 117%; in experiment [3], 105%; in experiment [4] it was 98.3%; in experiment [5], 89.5%; in experiment [6], 87%. Further, the growth in experiment [7] was 118%; in experiment [8], 98.7%.
`CCCCSC1=C(Cl)CN(c2ccc(Cl)cc2)C1=O`: the growth in experiment [1] was 72.7%; in experiment [2], 112%; in experiment [3], 107%; in experiment [4], 104%; in experiment [5] it was 26.2%; in experiment [6] it was 93.4%. Moreover, the results for the growth in experiment [7] and in experiment [8] were 107% and 98.7%, respectively.
`N#C/C(=N\Nc1ccc(F)cc1)C(=O)Nc1cc(-c2ccccc2)nn1-c1ccccc1`: the growth is -5.1% (active) in experiment [1]; 7.63% (active) in experiment [2]; 6.98% (active) in experiment [3]; 17.5% in experiment [4]; 0.117% (active) in experiment [5]; 7.78% (active) in experiment [6]. In addition, the growth in experiment [7] was 19.5%; in experiment [8] it was 9.32% (active).
Take `O=c1nc(Nc2ccc([N+](=O)[O-])cc2O)sc2ccccc12`: the growth in experiment [1] was 31.1%; in experiment [2], 50.6%; in experiment [3], -42.9% (active); in experiment [4], 22.3%; in experiment [5], 18.1%; in experiment [6], 20.2%. The growth was 62.4% in experiment [7] and 23.9% in experiment [8].

For the origin of these results see PubChem BioAssay (NCI).
